Hit rate of the full screen: of about 330,000 compounds, about 20 (0.006%) were called active. Not shown: some 1% with an inconclusive outcome. The sample holds actives, similar compounds and a random draw of the others, so the mix is not that of the screen. The call rests on the fitted dose curve; in most records, active means well fitted inhibition curve with a large enough effect; inconclusive means small, poorly fitted or top-dose-only effect, or effect the other way; inactive means flat fitted curve, though single readings scatter.
molecular target: Protein phosphatase EYA2 (Homo sapiens) (UniProt O00167); assay: qHTS Assay for Inhibitors of the Phosphatase Activity of Eya2; conditions: recombinant Eya2, OMFP fluorescence dephosphorylation (OMFP is methylfluorescein phosphate); series mostly up to 76.9 µM
Source text: The Eya family of proteins are essential co-activators of the Six1 transcription factor. Six1 is a developmental gene that is abnormally re-expressed in a large percentage of breast cancers. This over-expression plays a causal role in the initiation and metastatic development of breast cancers. The Eya family of proteins was also found to contain a unique HAD phosphatase domain with protein tyrosine phosphatase activity which can potentially play a role in Six1-mediated breast tumorigenesis. […] We have developed and optimized a 1536 well fluorescence-based HTS assay targeting the phosphatase activity of Eya2. Inhibitors found against Eya2 could serve as potential therapeutic tools to inhibit Six1-mediated breast tumorigenesis and to increase the efficiency of radiation and certain chemo therapy. These inhibitors could also be used as chemical probes to study the function of Eya2's phosphatase activity and its role in Six1-mediated breast tumorigenesis.
The Eya2 enzyme was kindly provided by the laboratory of Dr. Rui Zhao. The 3-O-methyl-fluorescein phosphate (OMFP) substrate and all buffer reagents were purchased from Sigma Aldrich. qHTS Assay Setup: 1. Buffer- 50 mM HEPES pH 7.5, 50 mM NaCl, 5 uM MgCl2, 0.05% BSA, 1 mM DTT. 2. OMFP Stock- 10 mM solution prepared in 100% DMSO and stored in single use aliquots at -20C. Assay Procedure- 1. Dispense 1.5 ul per well of Eya2 at 0.2 uM in black medium binding 1536 well Greiner plate 2. Transfer 23 nl of compound and control compound (EGTA) to plate 3. Incubate at ambient for 10 minutes 4. Dispense 1.5 ul per well of OMFP at 50 uM 5. Incubate at ambient for 10 minutes 6. Read on ViewLux using Excitation = 485 nm, Emission = 525 nm

Sequence of Protein phosphatase EYA2 (Homo sapiens) (O00167 whole entry, looked up, the tested form may be a part): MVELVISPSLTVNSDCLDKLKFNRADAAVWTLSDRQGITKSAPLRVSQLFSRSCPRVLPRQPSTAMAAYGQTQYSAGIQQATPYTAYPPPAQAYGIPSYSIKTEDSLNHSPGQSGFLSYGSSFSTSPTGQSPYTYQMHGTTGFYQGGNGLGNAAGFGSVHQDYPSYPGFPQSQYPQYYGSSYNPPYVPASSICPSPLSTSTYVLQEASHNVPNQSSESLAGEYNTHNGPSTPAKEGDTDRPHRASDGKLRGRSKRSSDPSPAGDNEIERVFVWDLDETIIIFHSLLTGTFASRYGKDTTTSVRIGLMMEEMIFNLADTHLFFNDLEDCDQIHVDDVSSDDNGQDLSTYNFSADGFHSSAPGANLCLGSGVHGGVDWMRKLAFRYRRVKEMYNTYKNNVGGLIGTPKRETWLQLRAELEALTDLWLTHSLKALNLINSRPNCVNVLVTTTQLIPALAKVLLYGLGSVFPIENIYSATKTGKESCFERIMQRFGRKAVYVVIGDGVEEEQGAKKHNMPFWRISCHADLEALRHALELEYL

Row | SMILES | activity, negative = inhibition
1 | N#CCSc1nc(-c2ccccc2)nc2ccc(F)cc12 | inactive
2 | Cc1ccc(S(=O)(=O)N(C)C)cc1NC(=O)c1ccccc1Br | inactive
3 | Cc1c(C#N)c2ncn(CC#N)c(=O)c2n1-c1ccccc1 | inactive
4 | COc1ccc2[nH]c(C)c(CCN(Cc3cccs3)C(=S)Nc3ccccc3OC)c2c1 | inactive
5 | COc1ccc(NS(=O)(=O)c2cc(NC(=O)COc3ccccc3F)ccc2OC)cc1 | inactive
6 | NS(=O)(=O)c1ccc(CCNS(=O)(=O)c2cccc3cccnc23)cc1 | inactive
7 | COC(=O)[C@]1(Cc2ccccc2)N[C@H](CN(C)S(=O)(=O)c2ccc(OC(F)(F)F)cc2)[C@@H]2C(=O)N(Cc3ccccc3)C(=O)[C@@H]21 | inactive
8 | CCOc1cc(-c2noc(CCCC(=O)NC3CCCCC3)n2)ccc1OC | inactive
9 | Cc1snc(SCc2c(F)cccc2Cl)c1C#N | inactive
10 | COn1c(=O)c(=O)n(OC)c2ccccc21 | inactive
11 | Cn1c(-c2ccc(F)cc2)cc2onc(-c3ccccc3Cl)c2c1=O | inactive
12 | COc1cccc2cc(-c3cc(=O)oc4cc(C)c(O)cc34)oc12 | inactive
13 | CSCCC(NS(=O)(=O)c1ccc2c(c1)oc(=O)n2C)C(=O)NCc1ccccc1 (stereo unspecified) | inactive
14 | Cc1ccc(OCc2nnc(NC(=O)OCC(C)C)s2)cc1 | inactive
15 | C=CCC1(CC=C)CCCN1C(=O)c1cc(COc2ccc(-n3cncn3)cc2)on1 | inactive
16 | COC(=O)c1ccccc1NC(=O)CSc1n[nH]c(-c2ccncc2)n1 | inactive
17 | CC[C@@]1(C(=O)OC)N[C@H](CN(C)C(C)=O)[C@@H]2C(=O)N(C)C(=O)[C@@H]21 | inactive
18 | CCN(CC)C(=O)Oc1ccc(Br)cc1C(=O)Nc1ccc(F)c(Cl)c1 | inactive
19 | O=S1(=O)CCC(NC(=S)SCc2ccccc2Br)C1 (stereo unspecified) | inactive
20 | COc1ccc(-c2nc3ccccc3n2CCC(C)C)cc1OC | inactive
21 | COc1ccc(N2CCN(C(=O)CN3C(=O)COc4ccccc43)CC2)cc1 | inactive
22 | CCOc1cc(/C=C2/N=C(c3ccc(C(C)(C)C)cc3)OC2=O)cc(Cl)c1OS(C)(=O)=O | inactive
23 | Cc1cccc(C)c1NC(=O)C1CCCN1C(=O)OC(C)(C)C (stereo unspecified) | inactive
24 | CCCc1nc(SCC(=O)Nc2ccccc2OC)c2c(=O)n(C)c(=O)n(C)c2n1 | inactive
25 | Cc1nnnn1/C(=C\c1ccccc1)C(=O)OCC(=O)N1CC2(C)CC1CC(C)(C)C2 (stereo unspecified) | inactive
26 | O=C(COc1ccc([N+](=O)[O-])cc1)Nc1cccc(C(=O)Nc2ccccc2C(=O)O)c1 | inactive

Row | SMILES | activity, negative = inhibition
27 | c1cc(-n2cnnn2)ccc1NC1=NCCC1 | inactive
28 | CN(C)S(=O)(=O)c1ccc(C(=O)NCCN=C2NS(=O)(=O)c3ccccc32)cc1 | inactive
29 | O=C(NC(Cc1c[nH]c2ccccc12)C(=O)O)/C(=C/c1ccco1)NC(=O)c1ccccc1 (stereo unspecified) | inactive
30 | Clc1cccc(Cl)c1Cn1nnc(-c2cccs2)n1 | inactive
31 | CCCCc1ccc(NC(=S)N2CCCC(CO)C2)cc1 (stereo unspecified) | inactive
32 | CCc1noc(C)c1C(=O)N1CCCSC1=Nc1ccccc1OC | inactive
33 | Cc1cc(C(F)F)nn1CC(=O)NC1CCCCCC1 | inactive
34 | O=C(O)c1cc(S(=O)(=O)Nc2ccc3cn[nH]c3c2)ccc1Br | inactive
35 | CC1=CC2=NC(=O)CC(C)(C(=O)N(CC(=O)NC(C)(C)C)Cc3ccccc3)N2C=C1 (stereo unspecified) | inactive
36 | COC(=O)C1CCCCN1C(=O)c1ccc(OC2CCN(C(C)=O)CC2)c(OC)c1 (stereo unspecified) | inactive
37 | COC(=O)[C@H](Cc1ccccc1)NC(=O)[C@@H]1C[C@H]1[C@@H](NC(=O)OCc1ccccc1)c1ccccc1 | inactive
38 | OCc1n[nH]c(CO)n1 | inactive
39 | COC(C)(C)[C@]12CC(O)(C(C)C)ON1[C@H]1CCCCC1N2O (stereo partly specified) | inactive
40 | O=C(CSc1nnc(SCc2ccc(F)cc2)s1)Nc1ccc(C(=O)O)cc1 | inactive
41 | COC(=O)c1sc(NC(=O)COC(=O)C2CCC2)c(C(=O)OC)c1C | inactive
42 | CC(O)c1cccc(NC(=O)Cc2cccc3ccccc23)c1 (stereo unspecified) | inactive
43 | CSc1ccccc1N1CCN(CCCCCC(=O)NC2CCCc3ccccc32)CC1 (stereo unspecified) | inactive
44 | CC(C)C(NC(=O)c1c(F)cccc1F)C(=O)NNC(=O)c1ccccc1 (stereo unspecified) | inactive
45 | Cc1ccc(CNC(=O)CCS(=O)(=O)c2ccc3c(c2)CC(C)N3C(=O)C2CC2)o1 (stereo unspecified) | inactive
46 | CCOc1cc(/C=N/Nc2cc(C)nc3ccc(C)cc23)ccc1O | inactive
47 | COC(=O)c1ccc(CSc2ccc3nnc(-c4ccccc4)n3n2)o1 | inactive
48 | O=c1ccc2cc(S(=O)(=O)N3CCN(c4ccccc4)CC3)ccc2o1 | inactive
49 | Cc1ccc2nc(NC(=O)CSc3nc(=O)n(CCCN(C)C)c4c3CCC4)sc2c1 | inactive
50 | COc1ccc(C(=O)CCc2ccccc2O)c(OC)c1 | inactive
51 | CCOC(=O)c1ccc2c(c1)nc(SCC(=O)NC(C)C)n2CC | inactive
